# GSTO1 counter: GSTO1 inhibition, counter-screen for RBBP9 inhibitors; P78417; recombinant GSTO1, activity-based probe fluorescence polarization; inhibition, % at 5.96 µM; 300,000 tested, 1.1% active;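 active means inhibition above the campaign mean inhibition plus 3 SD, cut at about 35% in these data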;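 further: 0% = GSTO1-1 with DMSO and 100% = wells lacking GSTO1-1 enzyme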
# Target sequence (P78417 whole entry, looked up): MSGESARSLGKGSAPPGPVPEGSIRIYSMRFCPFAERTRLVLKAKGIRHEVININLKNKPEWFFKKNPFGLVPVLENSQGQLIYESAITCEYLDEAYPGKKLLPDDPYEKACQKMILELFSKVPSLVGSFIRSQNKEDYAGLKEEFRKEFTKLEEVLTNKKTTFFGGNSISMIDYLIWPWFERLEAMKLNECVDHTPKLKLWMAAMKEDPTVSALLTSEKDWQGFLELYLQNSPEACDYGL
# LYPLA1 inh: counter-screen for PME1 inhibitors: inhibitors of human LYPLA1. recombinant LYPLA1, FP-Rh probe fluorescence polarization. O75608. inhibition, % at 5.9 µM. 320,000 tested, 0.16% active;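 active means inhibition above the mean of all tested compounds plus 3 SD, set per campaign, cut at about 14% in these data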;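 further: inhibitors block serine hydrolase probe labeling of LYPLA1 so polarization falls; 0% = enzyme with DMSO and 100% = wells lacking LYPLA1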
# Target sequence (O75608 whole entry, looked up): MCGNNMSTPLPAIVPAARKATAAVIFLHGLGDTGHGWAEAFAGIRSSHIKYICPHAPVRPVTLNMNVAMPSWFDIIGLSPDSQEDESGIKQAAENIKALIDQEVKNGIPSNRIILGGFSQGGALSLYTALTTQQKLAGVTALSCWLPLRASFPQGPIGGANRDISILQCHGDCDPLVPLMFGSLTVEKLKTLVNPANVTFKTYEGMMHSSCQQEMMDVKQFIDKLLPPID
# Fam108B counter: counter-screen for RBBP9 inhibitors: inhibitors of mouse Fam108B; recombinant Fam108B, FP-Rh probe fluorescence polarization; 300,000 tested, 0.33% active; inhibition, % at 9.51 µM;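 active means inhibition above the screen mean inhibition plus 3 SD, computed separately per campaign, cut at about 18% in these data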;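 further: inhibitors lower polarization as less probe binds the enzyme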
# PAD4 FP inh: inhibitors of human PAD4. recombinant PAD4, RCA probe fluorescence polarization. inhibition, % at 6.36 µM. 330,000 tested, 0.41% active;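 active means percent inhibition above a cutoff equal to the mean of all tested compounds plus 3 SD, cut at about 15% in these data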;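 further: 0% = PAD4 with RCA probe and DMSO and 100% = probe without PAD4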
# LYPLA2 inh: counter-screen for PME1 inhibitors: inhibitors of human LYPLA2. AID 2177. 320,000 tested, 0.38% active. recombinant LYPLA2, FP-Rh probe fluorescence polarization. inhibition, % at 5.9 µM;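 active means inhibition above the screen-wide mean plus 3 SD, limit set per campaign, cut at about 26% in these data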;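 further: 0% = LYPLA2 with DMSO and 100% = wells lacking LYPLA2 enzyme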
# PME-1 primary: blocks human protein phosphatase methylesterase 1; Q9Y570; 320,000 tested, 0.53% active; inhibition, % at 5.9 µM; recombinant PME-1, FP-Rh probe fluorescence polarization;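 active means inhibition above the campaign mean of all compounds plus 3 SD, cut at about 26% in these data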;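 further: competitive labeling of PME-1 active site by serine hydrolase directed probe; 0% = PME-1 with DMSO and 100% = wells lacking PME-1 enzyme; inhibitors block probe labeling so polarization falls and inhibition rises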
# GSTO1 inh conf: confirmation of human GSTO1 inhibitors; shares compounds with GSTO1 counter; recombinant GSTO1, probe fluorescence polarization; inhibition, % at 5.96 µM; 2,400 tested, 54% active;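 active means inhibition above the primary screen's cutoff, its mean inhibition plus 3 SD, cut at about 35% in these data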;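 further: loss of polarization as inhibitors block binding of rhodamine sulfonate ester activity probe; 0% = GSTO1 with DMSO and 100% = wells lacking GSTO1 enzyme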
# * = called active by the depositor; . = no result given. This is a sample that favours compounds with a hit; in the whole collection about 1.8% have one here.
SMILES,GSTO1 counter,LYPLA1 inh,Fam108B counter,PAD4 FP inh,LYPLA2 inh,PME-1 primary,GSTO1 inh conf
CCCN1CCN(S(=O)(=O)c2ccc(-n3cnnn3)cc2)CC1,-4,-1,1,-3,2,-3,.
CCOC(=O)[C@H]1[C@H]2COc3cc(OC)ccc3[C@@H]2N2C(=O)c3cc(OC)ccc3NC(=O)[C@@]12C,2,0,-2,-1,5,0,.
CC1(C)CNc2cc(N)ccc2S1,39*,0,2,3,7,6,28
CCOc1ccc(/C(O)=C2/C(=O)C(=O)N(c3cc(C)on3)C2c2ccc(C(=O)OC)cc2)cc1 (stereo unspecified),44*,0,4,-1,-5,-3,0
Cc1ccc(-n2nc3c(=O)n(CCCC(=O)NCc4ccco4)nc(C)c3c2C)cc1,17,3,7,2,7,3,.
Cc1ccc(C(=O)NCC(=O)OCC(=O)Nc2cc(S(=O)(=O)N3CCOCC3)ccc2C)cc1,-7,-1,0,-6,-4,0,.
CC(C)C(NC(=O)CN(c1ccc2c(c1)OCCO2)S(=O)(=O)c1ccccc1)C(C)C,-3,-1,-2,8,-1,-1,.
COc1ccc(C(=O)Nc2ccc3c(c2)C(=O)c2ccccc2C3=O)cc1OC,4,-3,1,0,-1,-2,.
CC1=NN(c2ccc(Br)cc2)C(=O)/C1=C/c1cccs1,45*,-2,6,12,11,8,17
O=C1C(Cl)=C(Nc2ccc(O)cc2)C(=O)c2ccccc21,90*,2,12,3,5,21,92*
O=[N+]([O-])c1cc(Br)cc(C=Nc2ccc3c(c2)OCO3)c1O,43*,-3,7,-1,3,14,38*
COC(=O)CCCC1=CC2=C(c3ccccc3)C(=O)C(C)(OC(=O)C3CCCC3)C(=O)C2=CN1CC(C)C (stereo unspecified),52*,-2,3,-16,4,6,6
CCCNC(=O)c1ccc2c(=O)n3c(-c4ccc(C)cc4)csc3nc2c1,46*,0,0,3,-7,0,28
COc1ccccc1-c1nc2c3ccccc3nc(=S)n2[nH]1,-12,-1,2,5,3,-5,.
Cc1ccc(NS(=O)(=O)c2cc(C(=O)Nc3cccc([N+](=O)[O-])c3)ccc2C)cc1,-28,-29,-17,-7,-49,-33,.
CN(C(=O)COC(=O)c1ccccc1NCc1ccco1)c1c(N)n(Cc2ccccc2)c(=O)[nH]c1=O,2,-2,-1,3,1,3,.
CCOc1ccc2c(c1)C(C)=CC(C)(C)N2C(=O)Nc1ccccc1F,42*,0,6,-6,7,6,3
CCc1nnc(N/N=C/c2cc(Br)c(O)cc2O)n1N,68*,0,4,37*,5,-3,13
O=C1/C(=C/c2cccnc2)SC(=S)N1Nc1ccccc1,52*,1,0,-10,8,0,19
COCCN=c1scc(-c2ccco2)n1/N=C/c1ccc(O)c(O)c1O,69*,-6,-2,-2,-4,2,22
CC1(C)Cc2ccccc2C2=NNC(=O)C2=N1,56*,1,2,4,2,3,82*
COCCN(CC(=O)Nc1cccc(C)c1C)C(=O)Cc1ccsc1,.,.,.,1,.,.,.
Cc1ccc(N2C(=O)CSCC2=O)cc1,3,0,-3,-1,-6,1,.
CCOc1ccc(CCNC(=O)COC(=O)c2ccc(OC(C)C)cc2)cc1OCC,4,1,-1,-1,1,3,.
COc1cccc(C(=O)NNC(=O)c2ccc3ccccc3c2O)c1,45*,4,-1,4,9,3,4
CCC(=O)OC1(C)C(=O)C=C2C=C(CCCCNC(=O)OC(C)(C)C)OC=C2C1=O (stereo unspecified),17,-1,2,-8,1,4,.
Cn1c(NCCc2ccccc2)cc(=O)n(C)c1=O,-2,-2,8,0,2,3,.
O=C(COC(=O)c1ccc([N+](=O)[O-])s1)NCc1ccc(F)cc1,43*,6,6,4,10,8,16

# High-throughput results deposited in PubChem BioAssay by The Scripps Research Institute Molecular Screening Center.
